About 8,600 (12%) of roughly 69,000 compounds showed an effect of 50% or more. Only a selection was taken, and strong results are over-represented in it overall.
System: Plasmodium berghei
Experiment: Screen against P. berghei liver stage (PbLuc), transformed with Luciferase, at 10uM
Format: functional, HepG2
Conditions: tested at 10 uM

| Compound | INHIBITION |
| --- | --- |
| Cc1n[nH]c(C(=O)NCc2ccnc(OCC(F)(F)F)c2)c1Br | 81.5% |
| CC(Cn1cccn1)NC(=O)N(C)Cc1ccc(C(N)=O)cc1 (centres undefined) | 14.3% |
| c1ccc(CCN2CCCC2c2cncc(Nc3nncs3)n2)cc1 (centres undefined) | 11.8% |
| CC(C(=O)Nc1ccc(Cl)cn1)n1ccc(C(F)(F)F)n1 (centres undefined) | 42.4% |
| Cc1noc([C@@H](C)NCc2ccc(F)cc2)c1C(=O)O | -4.82% |
| Cc1nc(C)c(C(=O)N2CCCC(C(=O)c3nccn3C)C2)s1 (centres undefined) | 36.6% |
| CC(C)N1CCC2(CC1)C(=O)N(CCN(C)C)c1ccccc12 | 49.4% |
| CCn1cncc1CN(Cc1ccc(OC)cc1OC)CC1CCCO1 (centres undefined) | 41.2% |
| Cn1nnc(NCc2ccc(-c3ccc(Br)cc3)o2)n1 | 0.868% |
| N#Cc1cccc(N2CC3(CCN(C(=O)NC4CC4)C3)CC2=O)c1 (centres undefined) | 33.4% |
| CC(C)n1cnc2c(-c3cccnc3)nc(C3CCNCC3)cc21 | 55.7% |
| O=C(O)c1ccc(S(=O)(=O)Nc2ccccc2F)c(F)c1 | 14.8% |
| CNc1ccnc(NCCSc2nccn2C)n1 | 44.3% |
| O=C(c1cccc(-c2ncc[nH]2)c1)N1CC[C@H](CO)[C@@H](O)C1 | -12.1% |
| COc1ccc(C)cc1CN1CCN(Cc2nccn2C)C(C)C1 (centres undefined) | -78.3% |
| c1cc(-c2nnn3c2COC(CNCC2CCOCC2)C3)ccn1 (centres undefined) | 28.2% |
| CC(C)(C)c1cc(NC(=O)C2COCCO2)n(-c2ccccn2)n1 (centres undefined) | 30.7% |

| Compound | INHIBITION |
| --- | --- |
| COCCN1C[C@@H]2CC[C@H]1CN(Cc1cc(=O)c3cc(C)ccc3[nH]1)C2 | -23.5% |
| c1ccc2oc(C3CCN(Cc4ncon4)CC3)nc2c1 | 15.2% |
| Cc1ccc(S(=O)(=O)N2CCc3nc(C4CCNCC4)ncc3C2)cc1 | 68.2% |
| c1cc(CNCC2CNc3ccnn3C2)cc(N2CCCCC2)n1 (centres undefined) | 37% |
| COCCN(CCOC)C(=O)c1cnn(C)c1-n1c(C)ccc1C | 42.1% |
| COC(=O)CC(C1=Cc2ccccc2OC1)c1oc(C)cc(=O)c1O (centres undefined) | 11.6% |
| O=C(c1nc2c(o1)CN(CC1CCC1)C2)N1CCCC1 | -15.6% |
| CCOc1ccccc1CNC(=O)NCC(c1cnn(C)c1)N(C)C (centres undefined) | 62.8% |
| Cc1noc(C)c1-c1cncc(C2CCCN2Cc2cncnc2)n1 (centres undefined) | 22.2% |
| Cc1cnc2n(c1=O)C(CC(=O)NCc1cccnc1)CS2 (centres undefined) | 40.9% |
| Cn1cc(CN2CCC3(CC2)CN(C(=O)c2cnccn2)CCO3)cn1 | -13.2% |
| CN(C)C(=O)Cc1ccc(NC(=O)c2cn(C)nn2)cc1 | 20% |
| CNC(=O)NC(=O)C(NCc1cccs1)c1ccccc1 (centres undefined) | 64.7% |
| CCc1noc(CS(=O)(=O)Cc2ccccc2Cl)n1 | 52.6% |
| Cc1ccc(S(=O)(=O)NC(C)C#N)cc1Br (centres undefined) | 4.95% |
| CN(Cc1ccn[nH]1)Cc1c[nH]nc1-c1ccc(F)cc1 | 77.2% |
| COc1ccc(-c2cn3c(n2)CO[C@@H](CNCc2ccccn2)C3)cc1 | 66.9% |

Reference: ChEMBL document CHEMBL4513216, “Probing the Open Global Health Chemical Diversity Library for Multistage-Active Starting Points for Next-Generation Antimalarials” (ACS Infect Dis, 2020)
